# Activity calls are given as the source filed them. How the source made its calls: active means hit-call score of the fitted dose curve at least 0.9, where 1 is the maximum; inactive means score below 0.9.
# Read-out: Cytochrome P450 7A1 (Homo sapiens) (UniProt P22680)
# Experiment: LTEA_HepaRG_CYP7A1: Life Technologies and Expression Analysis (LTEA) Assay for Cytochrome P450 7A1 (CYP7A1) using HepaRG (AID 2283496)
# Conditions: mRNA level, 48 h; actives raise or lower the signal
# Procedure: LTEA_HepaRG is a cell based, multiplexed-readout assay that uses HepaRG, a human liver cell line, with measurements taken at 48 hours after chemical dosing on a 96-well plate.LTEA_HepaRG_CYP7A1 is one of 102 assay component(s) measured in the LTEA HepaRG cell culture assay. It is a marker of NR mediated metabolism.Data from the assay component LTEA_HepaRG_CYP7A1 was analyzed into 1 endpoint. This assay endpoint, LTEA_HepaRG_CYP7A1, was analyzed with bidirectional fitting relative to DMSO as the negative control and baseline of activity. Using a type of inducible reporter, measures of mRNA induction for gain or loss-of-signal activity can be used to understand regulation of transcription factor activity. To generalize the intended target to other relatable targets, this assay endpoint is annotated to the cyp intended target family, where the subfamily is xenobiotic metabolism.
# A total of 1060 chemcials from the ToxCast library were tested in eight-point concentration-response experiments. Cell culture and cytotoxicity assays were conducted at Thermo Fisher Scientific's Custom Services facility (Madison, WI). A single lot of human HepaRG cells (Thermo Fisher Scientific, Frederick, MD) was used for the cell culture experiments. 96-well format collagen type I coated plates of human HepaRG cells were prepared using established methods. Briefly, cryopreserved HepaRG cells were thawed, plated at a density of approximately 100,000 cells/well in HepaRG Thaw, Plate, and General Purpose media (HPRG770, Thermo Fisher Scientific), and incubated for 48 hours. 0.5% DMSO was selected as vehicle control to balance the requisite need of DMSO in HepaRG cultures to maintain differentiation (for example, baseline metabolism, proportions of hepatocytes vs. cholangiocytes), while enabling further hepatic receptor pathway activation (for example, PXR and CAR) in response to chemical exposure. 48 hours after plating, the culture medium was replaced with HepaRG Serum-Free Incudtion Media. Cells were exposed to each test chemical in duplicate and maintained in CO2 incubators for another 48 hours. Chemical plates were thawed to room temperature and 200x concentrations of treatment groups were prepared. 8-point conentration-reponse curves were made with the highest exposure at 100 uM, followed by half-log dilutions, all in 0.5% DMSO. Each test plate contained variouse controls, induction positive controls (1mM phenobarbital), cytotoxicity positive controls ([…] aflatoxin B1), vehicle controls (0.5% DMSO), and total lysis controls (0.5% DMSO). Cell morphology images were taken using an Essen IncuCyte FLR automated microscope, with six 96-well plates imaged in about 24 minutes. Images were captured and exported and JPEG files. Spent culture media was transfered to black-well plates for the LDH assay, and remaining media was sorted at -80 C for later use. Cells were treated with RLT buffer and frozen until shipped for gene expression analysis. Total RNA was isolated from the cell suspension in 75 uL of Buffer RLT (Qiagen, Germantown, MD 20874) by Quintiles/Expression Analysis (Durham, NC) using a custom isolation procedure. Total RNA from each plate well was transferred to a preamplification plate. Fluidigm's 96.96 Dynamic ArrayTM (Fluidigm, Amsterdam, the Netherlands) technology was used for gene expression analyses by quantitative reverse transcription polymerase chain reaction (qRT-PCR, performed by Quintiles/Expression Analysis, Durham, NC)89. Standard TaqManTM Assays (Applied Biosystems/ThermoFisher Scientific, Foster City, CA) were used to assess the expression of 93 genes selected based on their selectivity and sensitivity to important hepatic receptors known to be modulated by environmental chemicals; importance in human hepatocyte functionality; and hepatotoxicity. […]
SMILES,outcome,AC50
COc1cccc([C@H](O)C2CCN(CCc3ccc(F)cc3)CC2)c1OC,inactive,–
O=C(O)c1ccccc1C(=O)OCc1ccccc1,inactive,–
CC/C(=C(/CC)c1ccc(O)cc1)c1ccc(O)cc1,–,84.8 µM (active)
CC1=CC(=O)/C(=C(/C)O)C(=O)O1,inactive,–
Cc1ccc2oc(CN(Cc3ccccc3)C(=O)Nc3c(F)cc(F)cc3F)c(-c3ccc(Cl)cc3)c2c1,–,5.31 µM (active)
CC(C)(C)c1cc(/C=C2\SC(N)=NC2=O)cc(C(C)(C)C)c1O,–,25.2 µM (active)
CCOC(=O)O[C@H](C)OC(=O)c1ccc2c(c1)cc(C(=O)NC1CCN(C(C)C)CC1)n2Cc1cc(-c2ccc(Cl)s2)on1,inactive,–
Cc1occc1C(=O)Nc1ccc(C(=O)N2CCC(F)(F)/C(=C\C(=O)N3CCC(N4CCCCC4)CC3)c3ccccc32)cc1,–,17.2 µM (active)
Oc1ccccc1,inactive,–
CCCCOC(=O)CC(CC(=O)OCCCC)(OC(C)=O)C(=O)OCCCC,inactive,–
CN(C)C(=O)C1(N2CCCCC2)CCN(CC[C@@]2(c3ccc(Cl)c(Cl)c3)CN(C(=O)c3ccccc3)CCO2)CC1,–,25.2 µM (active)
CCO[Si](CCCNC(N)=O)(OCC)OCC,inactive,–
Cc1c2ccccc2c(C)c2c1ccc1ccccc12,–,65.9 µM (active)
CCN(Cc1cccc(S(=O)(=O)O)c1)c1ccc(C(=C2C=CC(=[N+](CC)Cc3cccc(S(=O)(=O)O)c3)C=C2)c2ccccc2S(=O)(=O)[O-])cc1,inactive,–
Clc1cc(Cl)c2c(c1)N=C1CCCCCN1C2,inactive,–
CC(C)(C)c1csc(-c2cc3cc(OCc4ccccc4CC(=O)O)ccc3o2)n1,–,22.5 µM (active)
CN(C[C@@H](CC[N+]12CCC(C3CCCCC3)(CC1)CC2)c1ccc(Cl)c(Cl)c1)C(=O)c1cc(C(F)(F)F)cc(C(F)(F)F)c1,–,23.4 µM (active)
CCCCCCCCCCCC[N+](C)(C)C,–,85.8 µM (active)
COCC(C)OCC(C)OCC(C)O (stereo not given),inactive,–
CCCCCCCCCC(=O)O,inactive,–

SMILES,outcome,AC50
NCc1cccc(C2CCN(C(=O)c3ccc(C#Cc4ccccc4F)o3)CC2)c1,–,86.3 µM (active)
CCCCOC(=O)c1ccc(O)cc1,inactive,–
O=c1ccc2ccccc2o1,inactive,–
CCCCCCCCOc1ccc(C(=O)c2ccccc2)c(O)c1,inactive,–
O=C(OCCCCCCOC(=O)c1ccccc1)c1ccccc1,inactive,–
CCCCCCCC[Si](OCC)(OCC)OCC,inactive,–
CCN(CC)C(=O)c1cc(S(=O)(=O)Cc2ccccc2)c(N2CCC(c3ccccc3)CC2)cc1N(CC)CCN(C)C,inactive,–
C[C@]12CC[C@@H]3c4ccc(O)cc4CC[C@H]3[C@@H]1CC[C@H]2O,inactive,–
CCCOC(=O)c1cc(O)c(O)c(O)c1,–,17.9 µM (active)
NC(=O)c1nc(-c2cccc(-c3cc(F)ccc3OCC(F)(F)C(F)(F)F)c2)n[nH]1,inactive,–
O=C1CCC(C2CCCCC2)CC1,inactive,–
O=c1[nH]sc2ccccc12,inactive,–
CC[C@@H]1C[C@H](N(Cc2cc(C(F)(F)F)cc(C(F)(F)F)c2)C(C)=O)c2cc(C(F)(F)F)ccc2N1C(=O)OC(C)C,inactive,–
CO[C@H]1/C=C/O[C@@]2(C)Oc3c(C)c(O)c4c(O)c(c(/C=N/N5CCN(C)CC5)c(O)c4c3C2=O)NC(=O)/C(C)=C\C=C\[C@H](C)[C@H](O)[C@@H](C)[C@@H](O)[C@@H](C)[C@H](OC(C)=O)[C@@H]1C,–,1.62 µM (active)
Cc1cc2c(cc1C(F)(F)F)N(C(=O)Nc1ccc(Oc3cccnc3C)nc1)CC2,–,46 µM (active)
OC12N=C(c3ccccc3)SC1Cc1cc(Cl)ccc12 (stereo not given),–,9.92 µM (active)
CN1C(=O)N(c2ccccc2Br)Cc2cnc(Nc3ccc4c(c3)OCC(CO)O4)nc21 (stereo not given),–,72.8 µM (active)
CCCCCCCCOC(=O)c1cc(O)c(O)c(O)c1,inactive,–
c1ccc2n[nH]nc2c1,inactive,–
COc1cc(C(=O)NC2CCN(C)CC2)ccc1Nc1ncc2c(n1)N(C1CCCC1)CC(F)(F)C(=O)N2C,–,8.23 µM (active)

# Source: PubChem BioAssay (EPA / NIEHS)
